Hit rate of the full screen: of about 310,000 compounds, about 2,200 (0.71%) showed an effect of 50% or more. Effects have a minus sign here. Only a selection was taken, and strong results are over-represented in it overall.
The molecules below were run against human ether-à-go-go-related gene (hERG) potassium channel (human, UniProt Q12809) (assay: primary screen, population patch clamp on CHO cells stably expressing hERG; higher = less effect of the substance).
Sequence of human ether-à-go-go-related gene (hERG) potassium channel (Q12809 whole entry, looked up): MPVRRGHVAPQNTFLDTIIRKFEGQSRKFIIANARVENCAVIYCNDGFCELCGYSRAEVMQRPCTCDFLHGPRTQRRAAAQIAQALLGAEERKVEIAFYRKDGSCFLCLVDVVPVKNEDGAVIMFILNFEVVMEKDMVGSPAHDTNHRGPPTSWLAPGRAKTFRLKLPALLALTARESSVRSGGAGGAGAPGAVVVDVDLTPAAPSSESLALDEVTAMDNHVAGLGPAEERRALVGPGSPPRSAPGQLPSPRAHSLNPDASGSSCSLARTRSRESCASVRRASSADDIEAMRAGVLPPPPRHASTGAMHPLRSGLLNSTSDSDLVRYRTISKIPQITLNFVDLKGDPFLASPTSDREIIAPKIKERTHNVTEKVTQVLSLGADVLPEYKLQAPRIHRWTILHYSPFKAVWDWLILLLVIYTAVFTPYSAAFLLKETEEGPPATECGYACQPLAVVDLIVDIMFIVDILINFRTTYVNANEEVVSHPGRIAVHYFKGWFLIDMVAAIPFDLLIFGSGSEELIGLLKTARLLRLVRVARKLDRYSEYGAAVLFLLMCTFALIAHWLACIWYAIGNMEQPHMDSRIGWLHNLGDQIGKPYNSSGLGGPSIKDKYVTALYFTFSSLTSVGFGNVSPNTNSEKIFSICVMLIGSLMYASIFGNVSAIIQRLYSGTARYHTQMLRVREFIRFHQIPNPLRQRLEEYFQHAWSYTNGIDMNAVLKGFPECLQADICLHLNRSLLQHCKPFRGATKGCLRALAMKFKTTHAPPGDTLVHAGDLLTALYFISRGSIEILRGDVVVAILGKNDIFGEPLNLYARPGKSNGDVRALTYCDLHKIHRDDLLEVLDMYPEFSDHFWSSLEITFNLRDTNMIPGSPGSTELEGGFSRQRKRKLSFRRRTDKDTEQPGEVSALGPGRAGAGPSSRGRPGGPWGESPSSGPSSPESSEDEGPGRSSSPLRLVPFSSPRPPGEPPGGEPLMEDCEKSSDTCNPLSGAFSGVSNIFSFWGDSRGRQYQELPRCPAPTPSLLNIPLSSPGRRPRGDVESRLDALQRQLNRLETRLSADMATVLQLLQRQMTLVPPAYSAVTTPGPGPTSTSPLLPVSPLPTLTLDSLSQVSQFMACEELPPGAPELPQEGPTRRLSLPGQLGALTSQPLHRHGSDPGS

Compound	hERG current change (%, negative = inhibition) at 1uM
COc1ccc(CNCCc2ccc(Cl)cc2)cc1OCc1ccccc1	-52.2%
Cc1ccc(NC(=S)NCCc2ccc(Cl)cc2)c(C)c1	12.4%
O=c1[nH]nc(Cc2ccc(-c3cccc(Cl)c3)o2)c2ccccc12	6.53%
S=C(N/N=C/c1ccco1)NC1CC2CCC1C2 (stereo not drawn)	8.84%
CCOc1ccc2oc(C(=O)NCc3ccccc3CN3CCCC3)c(C)c2c1	-12.2%
CCOc1ccc(NC(=O)CN2CCN(CC(=O)Nc3ccccc3OC)CC2)cc1	-30.9%
COc1ccccc1OCC(O)Cn1c(=N)n(CCN2CCCCC2)c2ccccc21.Cl (stereo not drawn)	-27.9%
COc1cc2c(cc1OC)C(=O)Cc1ccc3c(c1CN(C)CC2)OCO3	-39.4%
CCN(CC)Cc1cc(NC2=NS(=O)(=O)c3ccccc32)ccc1OC(=O)C(C)C.Cl	5.53%
Cl.NS(=O)(=O)c1ccc(CCNCc2ccccc2OCc2ccc(F)cc2)cc1	-21.5%
CCc1ccc2[nH]c(=O)c(CN(CCN(CC)CC)C(=O)Nc3ccccc3OC)cc2c1	-50.7%
CCOC(=O)c1cnc(-n2nc(C)cc2C)nc1NNc1nc(-c2ccccc2)cc(-c2ccccc2)n1	-1.53%
Fc1cccc(Cc2noc(CN3CCCN(C4Cc5ccccc5C4)CC3)n2)c1	-86.9%
COc1ccc(-n2cnnc2SCC(=O)Nc2nc(C)c(Cl)cc2Cl)cc1	-8.71%
O=C1C=C(NCc2ccc(Cl)cc2)CC(c2ccco2)C1 (stereo not drawn)	-91.3%
COc1ccc(NC(=O)CN2CCN(CC(=O)Nc3ccc(OC)cc3)CC2)cc1	-85.6%
CCCOc1ccc(OCCCCNC(C)CC)cc1.O=C(O)C(=O)O (stereo not drawn)	1.92%
CCN(CC)/C(=N\S(=O)(=O)c1ccccc1C)c1ccccc1	-5.09%
O=C(NCc1cccnc1)c1ccc(Cl)cc1[N+](=O)[O-]	7.05%
CCOc1ccc(C(=O)NC(=S)Nc2ccccc2N2CCCCC2)cc1[N+](=O)[O-]	8.22%
CN(C)C(=O)C1C2NC(=S)N(c3ccccc3)C1(C)Oc1ccccc12 (stereo not drawn)	2.05%
COc1ccc(C(=O)Nc2ccc(NC(C)=O)cc2)cc1S(=O)(=O)N1CCCC1	16.9%
CC1CCN(CCCCOc2ccc(Br)cc2)CC1	-30.4%
CN(C)CCCN(C(=O)c1ccco1)c1nc(-c2ccc(Cl)cc2)cs1.Cl	-70.8%

Compound	hERG current change (%, negative = inhibition) at 1uM
COC(=O)c1[nH]c2ccc(C)cc2c1NC(=O)NC1CCCCC1	9.66%
CCCCCc1nnc(NC(=O)C2=COCCO2)s1	6.91%
COc1ccccc1-c1ccc(=O)n(CC(=O)NCc2cccs2)n1	15.8%
CN(C)CCCN(C(=O)COc1ccccc1)c1nc2c(Cl)cccc2s1.Cl	-45.5%
COc1ccc(CN2CCCN(S(=O)(=O)c3ccc(Br)cc3)CC2)cc1	-75.6%
COc1ccc(C(=O)NC2CCC(O)CC2)cc1S(=O)(=O)NCc1ccc(Cl)cc1 (stereo not drawn)	-0.258%
O=C(Nc1ccnn1C1CCN(Cc2ccccc2OCCO)CC1)c1cccc(F)c1	-6.97%
COc1ccc([N+](=O)[O-])c(OC)c1C(=O)NC(=O)Nc1c(F)c(F)c(F)c(F)c1F	4.71%
C[C@]12CCC(=O)CC1CCC1C2CC[C@]2(C)C(OC(=O)CCC(=O)O)CCC12 (stereo partly drawn)	9.84%
COc1cccc(NC(=S)N(CCCN2CCOCC2)C(C)c2cc3ccccc3o2)c1 (stereo not drawn)	10.6%
Fc1cccc(Cc2noc(CN3CCCCC3CCc3ccccn3)n2)c1 (stereo not drawn)	13.2%
COc1ccc(CN2CCC(Cc3ccccc3)CC2)cc1OC.O=C(O)C(=O)O	-32.9%
N=c1c(C(=O)NCCN2CCOCC2)cc2c(=O)n3ccccc3nc2n1CCCN1CCOCC1	13.2%
Cc1ccc(SCCOCCN2CCc3ccccc3C2)cc1	-6.57%
CN1CCCN(C(=O)/C=C/c2ccc(F)cc2)CC1	-5.11%
O=C(O)c1ccc(NS(=O)(=O)c2cc(Cl)ccc2Cl)cc1O	4.19%
COc1cccc(N2CCc3c(C)nc4ccc(Cl)cc4c32)c1	-48.5%
O=C(O)C(=O)O.c1ccc(CN2CCN(CCOCCOc3ccc4c(c3)CCC4)CC2)cc1	11.6%
CCOc1ccc(CCNC(=O)CCc2nnc3ccc(N4CCOCC4)nn23)cc1OCC	7.73%
CC1(c2ccc(OC(F)F)cc2)NC(=O)N(CC(=O)Nc2ccccc2)C1=O (stereo not drawn)	-26.2%
O=C(Nc1ccc(Cl)cc1)N(CCCN1CCOCC1)Cc1cccs1	-55%
CC1CCN(CCCNC(=O)c2cc3sccc3n2C)CC1	-23.6%
O=C(N/C(=C/c1cccc([N+](=O)[O-])c1)C(=O)N1CCOCC1)c1ccc(Br)cc1	-19.6%
Cc1cc(N2CCN(S(=O)(=O)c3ccccc3)CC2)c2ccccc2n1	-78.6%

From article PMC4336329 (PLoS ONE, 2015)
